Consider 32 compounds from the supplement of paper PMC3484114.

± gives the standard deviation.

This experiment deals with OVCAR-3-derived ovarian cancer stem-like cells (spheroids). The experiment in a line: cell growth relative to untreated control; higher = more growth (less inhibition). Conditions: 2.29 µM; 96 h. The procedure, abridged: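 After trypsin dissociation, OVCAR-3 spheroid-derived stem-like cells were placed in ultra-low attachment 96-well plates at 50,000 cells/mL in stem cell medium and preincubated for 24 h. Treatment at 2.29 uM followed for 96 h at 37°C, 5% CO2, with 4 replicate wells per compound. A 4 h TOX8 resazurin fluorescence read (ex 560/em 590 nm) gave viability, from which percent growth relative to untreated wells was derived after blank subtraction and Grubbs outlier removal.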
The compound `COc1ccc(-c2cc(=O)c3c(OC)c(OC)c(OC)cc3o2)cc1` yielded a cell growth of 120 ± 31%.
Then `[Cl][Cd][Cl]`, with 87.6 ± 51%; and `CC[C@@]1(O)C[C@H](O[C@H]2C[C@H](N(C)C)[C@H](O[C@H]3C[C@@H]4O[C@H]5CC(=O)[C@H](C)O[C@H]5O[C@@H]4[C@H](C)O3)[C@H](C)O2)c2c(cc3c(c2O)C(=O)c2c(O)ccc(O)c2C3=O)[C@H]1C(=O)OC`, with 11 ± 3.4%; and `CN(C)C(=S)SSC(=S)N(C)C`, with 103 ± 17%.
Next, `CCCNC1=C(C)C(=O)C2=C(C1=O)[C@H](COC(N)=O)[C@]1(OC)[C@@H]3N[C@@H]3CN21`: 60.4 ± 24%.
Next, `CC(/C=N/N=C(N)N)=N\N=C(N)N`: 70.6 ± 16%.
For `C=C1C(=O)O[C@@H]2C[C@@H](C)[C@@H]3C=CC(=O)[C@@]3(C)[C@@H](O)[C@H]12`, the cell growth amounted to 14.5 ± 2.5%.
Next, `CNC(=O)ON(C(C)=O)C(=O)NC`: 114 ± 42%.
Next, `Cc1ccc(N=Nc2c(O)ccc3ccccc23)cc1`: 74.1 ± 8.8%; `CC[C@@]1(O)C[C@H](O[C@H]2C[C@H](N(C)C)[C@H](O)[C@H](C)O2)c2c(cc3c(c2O)C(=O)c2c(O)ccc(O)c2C3=O)[C@H]1C(=O)OC`: 50.3 ± 31%.
Next, `CCOC(=O)[C@H](CC(C)C)NC(=O)C(Cc1ccc(N(CCCl)CCCl)cc1)NC(C)=O` (some centres not stated): 73.3 ± 40%; `CCOC(OCC)C(CC)[Se]c1ccccc1[N+](=O)[O-]` (configuration not stated): 120 ± 21%; `Fc1cccc(F)c1C1SCc2nc3ccccc3n21` (configuration not stated): 78.4 ± 9.6%.
Take `COC1CC(CC2CCC(C)C(C(C)C(=O)O)O2)OC2(OC(C)(C3CCC(C)(C4OC(C5OC(O)(CO)C(C)CC5C)CC4C)O3)CC2C)C1C` (configuration not stated): the cell growth was 64.5 ± 48%.
Next, `[Cl][Hg][c]1ccc2ccccc2c1`: 62.6 ± 8.8%; `CC(=O)OC1C(O)C(C)OC(OC2C(OC(=O)C3CCC4C(C3)OC3(CC(OC(=O)/C=C/c5ccccc5)C(C)CO3)C43CO3)OC(C)C(O)C2OC(C)=O)C1O` (configuration not stated): 5.3 ± 3.2%.
Next, `CC(C)(Br)C(=O)C(Br)Br`: 88.9 ± 28%; `CCCC/C=C/C=C/C=C/CCCCCCCC(=O)OCC(COC(=O)CCCCCCC/C=C/C1C=CC(CCCC)C(C(=O)O)C1C(=O)O)OC(=O)CCCCCCC/C=C/C=C/C=C/CCCC.OCCNCO` (configuration not stated): 115 ± 16%; `CC(=O)[O][Hg][c]1c(C)c(C)c(C)c(C)c1C`: 94.5 ± 28%.
For `CC12C(=O)OC(=O)C1(C)C1CCC2O1` (configuration not stated), the cell growth was 91 ± 14%.
As for `CC(=O)O[C@@H]1C[C@H]2O[C@@H]3C=C(C)CC[C@]3(C)[C@]1(C)[C@]21CO1`, the cell growth was found to be 48.5 ± 11%.
`Cc1cc(N(CC(C)Br)CC(C)Br)ccc1N=Nc1ccccc1C(=O)O` (configuration not stated) yielded a cell growth of 64.5 ± 14%.
Then `CC(C)c1oc(=O)cc2c1[C@@H](O)[C@H]1OC(=O)[C@@]3(C)[C@@H](O)[C@H]4O[C@H]4[C@@]2(C)[C@@H]13`, with 62.6 ± 32%; and `CC[C@@]12CCCN3CC[C@]4(c5cccc(OC)c5N(C(C)=O)[C@@H]4CC1)[C@H]32`, with 144 ± 29%; and `CC1=C(N2CC2)C(=O)C(CO)=C(N2CC2)C1=O`, with 9 ± 3.5%.
Next, `CC[C@@]1(O)C[C@H](OC2CC(N(C)C)C(O)C(C)O2)c2c(O)c3c(c(O)c2[C@H]1OC1CC(N(C)C)C(O)C(C)O1)C(=O)c1cccc(O)c1C3=O` (some centres not stated): 58.8 ± 56%.
Next, `O=C1N[C@H]2[C@H](O)[C@H](O)[C@@H](O)[C@H](O)[C@@H]2c2cc3c(c(O)c21)OCO3`: 19.5 ± 2.6%.
On to `O=C1N[C@@H]2C(=C[C@H](O)[C@@H](O)[C@H]2O)c2cc3c(c(O)c21)OCO3`, for which the cell growth turned out to be 111 ± 17%.
Next, `C[C@@H]1C[C@H]2CC[C@H](O2)[C@H](C)C(=O)O[C@@H](C)C[C@@H]2CC[C@@H](O2)[C@@H](C)C(=O)O[C@H](C)C[C@H]2CC[C@H](O2)[C@H](C)C(=O)O[C@@H](C)C[C@@H]2CC[C@@H](O2)[C@@H](C)C(=O)O1`: 31.3 ± 6%; `N#Cc1cn([C@@H]2O[C@H](CO)[C@@H](O)[C@H]2O)c2ncnc(N)c12`: 8.9 ± 3.4%; `O=C1OC(c2ccccc2)=N/C1=C\c1ccc(N(CCCl)CCCl)cc1`: 64.5 ± 12%.
Next, `Cc1c(N)nc([C@H](CC(N)=O)NC[C@H](N)C(N)=O)nc1C(=O)N[C@H](C(=O)N[C@H](C)[C@@H](O)[C@H](C)C(=O)N[C@H](C(=O)NCCc1nc(-c2nc(C(=O)NCCC[S+](C)C)cs2)cs1)[C@@H](C)O)[C@@H](OC1OC(CO)C(O)C(O)C1OC1OC(CO)C(O)C(OC(N)=O)C1O)c1cnc[nH]1` (some centres not stated): 53 ± 10%.
